PubChem BioAssay AID651610 (Broad Institute, 2012)
The campaign covered roughly 360,000 compounds. About 3,900 (1.1%) were called active. The sample holds actives, similar compounds and a random draw of the others, so the mix is not that of the screen. Unmarked numbers belong to inactive results.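 How the source made its calls: active means mean replicate inhibition score of at least 50 and every replicate individually at or above 50; inconclusive means only one of the two criteria met; inactive means mean below 50 and not all replicates reaching 50.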

Experiment: inhibitors of HIV-1 Env-driven cell-cell fusion, primary screen, HeLa-JRFL effector, CEM21 target cells, luciferase (AID 651610);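 further: 0% = plate neutral controls and 100% = maraviroc near 300 nM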
Details: hits give high values; at 16.7 µM unless noted

With `C[C@@H]1CN([C@H](C)CO)C(=O)c2cccc(NC(=O)Nc3ccccc3)c2O[C@H]1CN(C)Cc1ccccc1` as the compound, how does the inhibition read?
Its inhibition is 9.88%.

Which inhibition does the source give for `CN(c1ccc2nc3ccccc3c(=O)n2n1)C1CCCCC1` here?
The inhibition was 68.2% [at 12.3 µM] (active).

Which inhibition does the source give for `O=C1C=C(c2ccnc3cc(Cl)ccc23)C[C@@H](c2ccc3c(c2)OCO3)C1` here?
The inhibition was 65.8% [at 12.3 µM] (active).

For `CCCNC(=O)N(C)C[C@H]1Oc2ncc(-c3ccc(F)cc3)cc2C(=O)N([C@H](C)CO)C[C@H]1C`, which inhibition is on record?
Its inhibition is -0.986%.

With `[N-]=[N+]=Nc1ccccc1C[C@@]1(C(=O)NCc2ccccc2)N=C(c2ccc(OCCCO)cc2)O[C@@H]1c1ccccc1` as the compound, how does the inhibition read?
The inhibition was 42.5%.

For `CN(C)CC(=O)Nc1ccc2c(c1)[C@H]1C[C@H](CC(=O)NCc3ccccc3)O[C@@H](CO)[C@H]1O2`, which inhibition is on record?
The inhibition was -29.2%.

Which inhibition does the source give for `Cc1ccc(-c2nc3ccc(Cl)cn3c2Cc2ccccc2)cc1` here?
Its inhibition is -27% [at 12.3 µM].

With `C/C=C/c1ccccc1[C@@H]1[C@@H](C#N)N(c2nc(CC)cs2)[C@@H]1CO` as the compound, how does the inhibition read?
Its inhibition is -1.66%.

With `C[C@@H]1CN([C@@H](C)CO)C(=O)c2cc(NS(=O)(=O)c3ccccc3)ccc2O[C@@H](C)CCCCO[C@H]1CN(C)S(=O)(=O)c1cccs1` as the compound, how does the inhibition read?
Its inhibition is -25.8%.

For `C[C@@H]1CCCCO[C@@H](CN(C)Cc2ccncc2)[C@H](C)CN([C@H](C)CO)C(=O)c2cc(NC(=O)NC3CCCCC3)ccc2O1`, which inhibition is on record?
The inhibition was 10.4%.

Which inhibition does the source give for `CCCNC(=O)N(C)C[C@H]1Oc2ncc(C#Cc3ccncc3)cc2C(=O)N([C@@H](C)CO)C[C@@H]1C` here?
The inhibition was 0.597%.

Which inhibition does the source give for `CCCCCCSc1ccc([C@@H]2[C@H]3C(=O)N(CC)C(=O)[C@H]3[C@]3(C(=O)OC)CCCCN23)cc1` here?
The inhibition was 8.61% [at 12.3 µM].

With `C[C@H]1CN([C@@H](C)CO)C(=O)c2ccccc2-c2ccccc2CO[C@@H]1CN(C)S(=O)(=O)c1ccc(C(F)(F)F)cc1` as the compound, how does the inhibition read?
The inhibition was 22.4%.

For `CCOC(=O)C1=CC[C@@H](c2ccccc2)N(S(=O)(=O)c2ccc(C)cc2)[C@H]1c1ccc(CC)cc1`, which inhibition is on record?
Its inhibition is 44.3% [at 12.3 µM].

With `COc1ccc([N+](=O)[O-])cc1N(CC(O)CN(CC(C)C)CC(C)C)S(=O)(=O)c1ccc(C)cc1` (stereo not given) as the compound, how does the inhibition read?
The inhibition was -12.9% [at 12.3 µM].

With `Cc1cccc(N(CC(O)CN(C)C)S(=O)(=O)c2ccccc2)c1` (stereo not given) as the compound, how does the inhibition read?
Its inhibition is -28.3% [at 12.3 µM].

With `N#C[C@@H]1[C@@H](c2ccc(-c3ccccc3F)cc2)[C@@H](CO)N1C(=O)c1ccccn1` as the compound, how does the inhibition read?
The inhibition was 16.4%.

Which inhibition does the source give for `O=C(COC(=O)c1ncc(Cl)c(Cl)c1Cl)NCc1ccccc1` here?
Its inhibition is -4.53% [at 12.3 µM].

For `CC(Oc1ccc(-c2ccccc2)c(F)c1)c1ccn(S(=O)(=O)c2cccc3ccccc23)n1` (stereo not given), which inhibition is on record?
Its inhibition is 58.1% [at 12.3 µM] (active).

With `CCOC(=O)[C@]12CCC=C1N(CCC1=CCCCC1)C(=O)[C@H](CC(=O)NCc1ccc(C)o1)C2` as the compound, how does the inhibition read?
The inhibition was -8.89% [at 12.3 µM].

Which inhibition does the source give for `COCC(=O)N(C)C[C@H]1Oc2ncc(-c3ccc(C)cc3)cc2C(=O)N([C@@H](C)CO)C[C@@H]1C` here?
Its inhibition is -0.608%.

With `CN1CCN(C(=O)C[C@@H]2C[C@@H]3c4cc(NC(=O)c5ccc6c(c5)OCO6)ccc4O[C@@H]3[C@H](CO)O2)CC1` as the compound, how does the inhibition read?
The inhibition was 2.49%.

For `CN1C(=O)c2cc(NS(=O)(=O)CC(F)(F)F)ccc2OC[C@H]2O[C@@H](CC(=O)NCc3ccc(Cl)c(Cl)c3)CC[C@@H]21`, which inhibition is on record?
The inhibition was -8.14%.

For `COc1ccccc1C(=O)NC(CCSC)C(=O)N1CCN(C/C=C/c2ccccc2)CC1` (stereo not given), which inhibition is on record?
Its inhibition is 75.2% [at 12.3 µM] (active).

Which inhibition does the source give for `CC(C)NC(=O)N(C)C[C@@H]1OCCCC[C@@H](C)Oc2ccc(NC(=O)c3ccccc3)cc2C(=O)N([C@@H](C)CO)C[C@H]1C` here?
Its inhibition is -4.61%.

With `COc1ccccc1-c1ccc2c(c1)O[C@@H](CN(C)C(=O)Nc1ccccc1)[C@H](C)CN([C@@H](C)CO)S2(=O)=O` as the compound, how does the inhibition read?
The inhibition was -37.6%.

With `COc1ccc2c3c([nH]c2c1)[C@@H](CO)N(C(=O)c1ccccc1)CC31CCN(Cc2cccnc2)CC1` as the compound, how does the inhibition read?
The inhibition was -8.66%.

Which inhibition does the source give for `COCCCNC(=O)C[C@H]1C[C@@]2(C(=O)OC)C(=C[C@H](C(C)(C)C)O[C@@H]2C)N(Cc2ccc3c(c2)OCO3)C1=O` here?
The inhibition was -14% [at 12.3 µM].

With `O=C(NCC(F)(F)F)[C@H]1[C@H](CO)[C@H]2Cn3c(ccc(-c4ccncc4)c3=O)[C@H]2N1Cc1ccncc1` as the compound, how does the inhibition read?
The inhibition was -9.96%.

With `CCCCCCCCN1C(=O)[C@@H](CC(=O)NCCCC)C[C@@]2(C(=O)OC)C1=C[C@H](C(C)(C)C)O[C@@H]2C` as the compound, how does the inhibition read?
Its inhibition is 39.6% [at 12.3 µM].

For `C[C@H](CO)N1C[C@H](C)[C@@H](CN(C)Cc2ccncc2)Oc2ccc(NC(=O)Nc3ccccc3)cc2C1=O`, which inhibition is on record?
The inhibition was 4.38%.

For `COc1cccc(C(=O)Nc2ccc3c(c2)C(=O)N(C)[C@@H]2CC[C@H](CC(=O)NCCCN4CCOCC4)O[C@H]2CO3)c1`, which inhibition is on record?
Its inhibition is -4.21%.

Which inhibition does the source give for `CCCC(=O)Nc1ccc(C(=O)N/N=C/c2ccc[nH]2)cc1` here?
Its inhibition is 66.2% [at 12.3 µM] (active).

Which inhibition does the source give for `COCCNc1nc(NCc2ccc(NC(C)=O)cc2)c2sccc2n1` here?
Its inhibition is -25.8% [at 12.3 µM].

With `O=C(COc1ccccc1Cl)N1N=C(c2cccs2)CC1c1ccco1` (stereo not given) as the compound, how does the inhibition read?
Its inhibition is -7.8% [at 12.3 µM].

Which inhibition does the source give for `COc1ccc(Cl)cc1NC(=O)CN(C)C(=O)c1cc2ccccc2cc1OC` here?
Its inhibition is 26.5% [at 12.3 µM].

With `CCCN(C)C[C@H]1OCCCC[C@@H](C)Oc2ccc(NC(=O)Nc3ccc(F)cc3)cc2C(=O)N([C@@H](C)CO)C[C@H]1C` as the compound, how does the inhibition read?
Its inhibition is -12.4%.

For `CC(C)NC(=O)Nc1ccc2c(c1)C(=O)N([C@@H](C)CO)C[C@H](C)[C@H](CN(C)S(=O)(=O)c1cccs1)O2`, which inhibition is on record?
Its inhibition is -7.33%.

For `COc1cccc(NC(=O)N[C@@H]2CC[C@H](CC(=O)NCc3ccccn3)O[C@H]2CO)c1`, which inhibition is on record?
The inhibition was -38%.

For `CNc1nccc(-c2ccc(Cl)cc2)c1C#N`, which inhibition is on record?
Its inhibition is 58.1% [at 12.3 µM] (active).

With `Cc1noc(C)c1NC(=O)N(C)C[C@H]1OCCCC[C@@H](C)Oc2ccc(NS(=O)(=O)c3ccc(Cl)cc3)cc2C(=O)N([C@@H](C)CO)C[C@H]1C` as the compound, how does the inhibition read?
Its inhibition is -65.1%.

Which inhibition does the source give for `O=C(Nc1ccn(CCCNCc2ccc3[nH]ccc3c2)c(=O)n1)OCc1ccccc1` here?
The inhibition was 1.22% [at 12.3 µM].

For `COC(=O)COc1cccc2c(=O)n(CC(=O)NCc3ccccc3)ccc12`, which inhibition is on record?
The inhibition was -188% [at 12.3 µM].

Which inhibition does the source give for `COc1ccccc1S(=O)(=O)N[C@@H]1CC[C@H](CC(=O)N2CCN(C)CC2)O[C@@H]1CO` here?
The inhibition was -0.692%.

For `COc1ccc(S(=O)(=O)Nc2ccc3c(c2)C(=O)N([C@H](C)CO)C[C@@H](C)[C@H](CN(C)C(=O)Nc2ccc4c(c2)OCO4)O3)cc1`, which inhibition is on record?
The inhibition was 12%.

With `COc1ccc(NC(=O)Nc2ccc3c(c2)C(=O)N([C@@H](C)CO)C[C@@H](C)[C@@H](CN(C)Cc2ccncc2)OCCCC[C@@H](C)O3)cc1` as the compound, how does the inhibition read?
Its inhibition is -12.5%.

For `O=C(NCC[C@H]1CC[C@@H](NC(=O)C2CCCCC2)[C@@H](CO)O1)c1ccc(F)cc1`, which inhibition is on record?
The inhibition was -1.25%.

For `C=CCn1c(C)cc(C2=NNC(=NCC)SC2)c1C`, which inhibition is on record?
Its inhibition is 68.8% [at 12.3 µM] (active).

Which inhibition does the source give for `C[C@H]1CN([C@@H](C)CO)C(=O)Cc2cc(NC(=O)C3CC3)ccc2O[C@@H]1CN(C)S(=O)(=O)c1cccs1` here?
The inhibition was -4.09%.

For `CN(CC(=O)NCc1cccnc1)S(=O)(=O)c1cc(Cl)ccc1Cl`, which inhibition is on record?
The inhibition was 2.11% [at 12.3 µM].

For `COc1ccc(NC(=O)N(C)C[C@@H]2Oc3ccc(NC(=O)CCN4CCOCC4)cc3C(=O)N([C@@H](C)CO)C[C@H]2C)cc1`, which inhibition is on record?
Its inhibition is -19.9%.

Which inhibition does the source give for `CC(=O)c1ccc(-c2nnc(CCC(=O)N(C)Cc3cnc4ccccn34)o2)s1` here?
The inhibition was 0.752% [at 12.3 µM].

With `Cc1ccccc1-n1cc(CNC(=O)CC2C(=O)NCCN2C/C=C/c2ccccc2)cn1` (stereo not given) as the compound, how does the inhibition read?
Its inhibition is 58% [at 12.3 µM] (active).

Which inhibition does the source give for `Cc1cccc(-n2c(=O)c3c(C)c(C)sc3n(CC(N)=O)c2=O)c1` here?
The inhibition was 16% [at 12.3 µM].

With `COc1cc(CNCc2ccc(OC)c3ccccc23)cc(OC)c1OC` as the compound, how does the inhibition read?
Its inhibition is 99.1% [at 12.3 µM] (active).

For `COc1ccc(CNc2nccs2)cc1`, which inhibition is on record?
Its inhibition is -9.44% [at 12.3 µM].

Which inhibition does the source give for `COc1ccc(NC(=O)N(C)C[C@@H]2OCCCC[C@@H](C)Oc3ccc(N(C)C)cc3C(=O)N([C@H](C)CO)C[C@@H]2C)cc1` here?
The inhibition was 7.61%.

Which inhibition does the source give for `O=C(COC(=O)c1ncc(Cl)c(Cl)c1Cl)NCc1cccs1` here?
Its inhibition is 80.8% [at 12.3 µM] (active).

For `CC1CCCN(c2cccc3c2S(=O)(=O)N(Cc2ccc(F)cc2)[C@@H](C)[C@H](c2ccccc2)O3)C1` (stereo not given in full), which inhibition is on record?
The inhibition was -2.41% [at 12.3 µM].

For `COc1ccc(N2C(=O)C(CC(=O)Nc3ccccc3)N(Cc3ccc(OC)c(OC)c3)C2=O)cc1` (stereo not given), which inhibition is on record?
Its inhibition is 56.7% [at 12.3 µM] (active).

Which inhibition does the source give for `Cc1ccc(C(NC(=O)C2CCN(CCOc3ccc(Cl)cc3Cl)CC2)c2ccccn2)cc1` (stereo not given) here?
The inhibition was 6.28% [at 12.3 µM].

With `C[C@@H]1CN([C@@H](C)CO)C(=O)Cc2cc(NC(=O)Nc3ccc4c(c3)OCO4)ccc2O[C@@H]1CN(C)C(=O)Nc1ccc2c(c1)OCO2` as the compound, how does the inhibition read?
Its inhibition is -15.9%.

With `CCOC(=O)C1=C(CN2CCc3ccccc32)NC(=O)NC1c1cccc([N+](=O)[O-])c1` (stereo not given) as the compound, how does the inhibition read?
Its inhibition is 64.3% [at 12.3 µM] (active).

For `Cc1ccc(-c2noc(CSc3nnc(-c4cccs4)n3C)n2)cc1`, which inhibition is on record?
Its inhibition is 19.8% [at 12.3 µM].

Which inhibition does the source give for `C[C@H](CO)N1C[C@H](C)[C@@H](CN(C)C(=O)CCC(F)(F)F)OCCCC[C@H](C)Oc2ccc(NC(=O)C3CCCCC3)cc2C1=O` here?
Its inhibition is -45.1%.
